Unmarked numbers belong to inactive results. Records with an inconclusive call do not appear. A call without a number means that no potency is given here. Calls of active or inactive are those of the source. Unless noted, calls come from the whole dose curve.
Assays:
[1] = target: Aryl hydrocarbon receptor (Homo sapiens) (UniProt P35869); test: qHTS assay to identify small molecule that activate the aryl hydrocarbon receptor (AhR) signaling pathway (AID 743085; active = well fitted curve in the direction sought with a large enough effect in the repeat runs; an effect the other way counts as inactive or inconclusive;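 note: HG2L7.5c1 human HepG2 liver cells with stably integrated DRE-driven firefly reporter; nearly all actives have a fitted effect of over 15% in size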)
Aryl hydrocarbon receptor (Homo sapiens), sequence (P35869 whole entry, looked up): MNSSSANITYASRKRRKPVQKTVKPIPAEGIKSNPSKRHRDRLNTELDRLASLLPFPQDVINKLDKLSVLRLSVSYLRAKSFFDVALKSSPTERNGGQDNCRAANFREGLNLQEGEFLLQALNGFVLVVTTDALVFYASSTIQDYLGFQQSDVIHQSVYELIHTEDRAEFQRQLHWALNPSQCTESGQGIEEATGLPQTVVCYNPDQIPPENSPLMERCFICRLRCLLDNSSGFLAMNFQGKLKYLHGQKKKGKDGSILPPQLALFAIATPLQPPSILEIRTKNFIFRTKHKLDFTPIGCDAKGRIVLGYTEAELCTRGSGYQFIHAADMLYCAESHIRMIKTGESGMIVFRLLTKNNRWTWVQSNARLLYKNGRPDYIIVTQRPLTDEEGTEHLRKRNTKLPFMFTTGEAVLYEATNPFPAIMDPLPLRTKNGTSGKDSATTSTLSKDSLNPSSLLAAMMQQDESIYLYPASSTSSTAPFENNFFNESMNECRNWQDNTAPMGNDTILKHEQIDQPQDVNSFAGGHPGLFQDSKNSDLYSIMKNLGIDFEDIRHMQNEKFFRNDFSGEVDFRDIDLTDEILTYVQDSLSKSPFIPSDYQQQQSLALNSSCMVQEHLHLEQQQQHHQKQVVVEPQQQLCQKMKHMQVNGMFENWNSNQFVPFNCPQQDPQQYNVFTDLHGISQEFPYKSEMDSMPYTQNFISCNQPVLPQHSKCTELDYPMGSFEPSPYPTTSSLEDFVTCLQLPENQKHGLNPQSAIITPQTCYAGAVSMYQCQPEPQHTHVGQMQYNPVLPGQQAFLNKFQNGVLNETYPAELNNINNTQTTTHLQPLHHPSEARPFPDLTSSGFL
Outline: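 Stably transfected human liver carcinoma cells (HG2L7.5c1; 20 DRE-firefly luciferase) were incubated 5 h, dosed, and kept 24 h at 37C. Agonism was scored from increased luciferase luminescence.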

[2] = qHTS assay to identify small molecule antagonists of the retinoic acid receptor (RAR) signaling pathway (AID 1159552; active = well fitted curve in the direction sought with a large enough effect in the repeat runs; an effect the other way counts as inactive or inconclusive; note: nearly all actives have a fitted effect of over 50% in size; note: potency is the fitted concentration of half-maximal effect)
Outline: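 Test chemicals and DMSO controls were pin-transferred onto C3RL4 cells a day after seeding; retinol (1 uM final) followed at once. Luminescent reporter output was quantified after 6 hr of co-incubation and 30 min with detection reagent.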

[3] = qHTS assay to identify small molecule agonists of the estrogen related receptor (ERR) signaling pathway from Tox21 library (AID 1224849); conditions: ERR reporter cell line, ONE-Glo luciferase, 18 h; at 92.4 µM (top of the series) unless noted; note: nearly all actives have a fitted effect of over 15% in size
Outline: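 Luminescence readout (ONE-Glo, 30 min RT) after 18 h compound exposure at 37 C of NTP-supplied ERR reporter cells; cells were plated 6 h before compound addition by pin tool.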

[4] = A CellTox Green Cytotoxicity Assay to monitor cytotoxicity in HepG2 cells - 0 hour (AID 1224882; active = well fitted curve in the direction sought with a large enough effect in the repeat runs; an effect the other way counts as inactive or inconclusive; note: nearly all actives have a fitted effect of over 35% in size)
Outline: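 HepG2, 600 cells/well premixed w/ CellTox Green; 5 h settle, 37 C/5% CO2; pintool cpd add (DMSO); 37 C, 40 h; fluorescence read at 0, 8, 16, 24, 32, 40 h.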

[5] = qHTS assay to identify small molecule HDAC inhibitors (AID 1259364; active = well fitted curve in the direction sought with a large enough effect in the repeat runs; an effect the other way counts as inactive or inconclusive;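 note: wild-type HCT-116 cells with endogenous class I/II HDAC activity; top concentration of the series differs between compounds; nearly all actives have a fitted effect of over 45% in size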)
Outline: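 HCT-116 (wild type), 1,500 cells/well, overnight; compound 2 hr 37C 5% CO2; HDAC-Glo I/II reagent 30 min RT; luminescence readout.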

[6] = qHTS assay to identify small molecule agonists of the sonic hedgehog signaling (Shh) pathway (AID 1259368);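 note: NIH/3T3-derived 3T3Gli1-Luc cells carrying a stable Gli1-driven firefly luciferase reporter; nearly all actives have a fitted effect of over 15% in size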
Outline: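 Read-out: firefly luciferase luminescence from a Gli1 response element reporter stably integrated in NIH/3T3-derived 3T3Gli1-Luc cells, measured 30 min at room temperature after reagent addition. Compound exposure lasted 24 hr at 37 C, 5% CO2.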

[7] = Caspase-3/7 induction in HepG2 cells by small molecules, qHTS assay (AID 1346978; active = well fitted curve in the direction sought with a large enough effect in the repeat runs; an effect the other way counts as inactive or inconclusive; note: nearly all actives have a fitted effect of over 15% in size)
Outline: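 Wild-type HepG2 cells (2,000/well) were settled 5 h at 37 C, 5% CO2, then exposed to compounds in DMSO for 17 h. Caspase-3/7 activity was read by luminescence 30 min after adding Caspase-Glo 3/7 reagent at room temperature.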

[8] = Caspase-3/7 induction in CHO-K1 cells by small molecules, qHTS assay (AID 1346980; active = well fitted curve in the direction sought with a large enough effect in the repeat runs; an effect the other way counts as inactive or inconclusive; note: nearly all actives have a fitted effect of over 15% in size)
Outline: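 Wild-type cells were seeded at 1,500 per well and settled 5 hr at 37 C, 5% CO2, then exposed to DMSO-dissolved compounds for 17 hr. Caspase-Glo 3/7 reagent was added, and luminescence was read after 30min at room temperature.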

[9] = target: Acetylcholinesterase (Homo sapiens) (UniProt P22303); test: Acetylcholinesterase (AChE) small molecule antagonists: colormetric cell-based qHTS assay (AID 1347395); note: nearly all actives have a fitted effect of over 30% in size
Acetylcholinesterase (Homo sapiens), sequence (P22303 whole entry, looked up): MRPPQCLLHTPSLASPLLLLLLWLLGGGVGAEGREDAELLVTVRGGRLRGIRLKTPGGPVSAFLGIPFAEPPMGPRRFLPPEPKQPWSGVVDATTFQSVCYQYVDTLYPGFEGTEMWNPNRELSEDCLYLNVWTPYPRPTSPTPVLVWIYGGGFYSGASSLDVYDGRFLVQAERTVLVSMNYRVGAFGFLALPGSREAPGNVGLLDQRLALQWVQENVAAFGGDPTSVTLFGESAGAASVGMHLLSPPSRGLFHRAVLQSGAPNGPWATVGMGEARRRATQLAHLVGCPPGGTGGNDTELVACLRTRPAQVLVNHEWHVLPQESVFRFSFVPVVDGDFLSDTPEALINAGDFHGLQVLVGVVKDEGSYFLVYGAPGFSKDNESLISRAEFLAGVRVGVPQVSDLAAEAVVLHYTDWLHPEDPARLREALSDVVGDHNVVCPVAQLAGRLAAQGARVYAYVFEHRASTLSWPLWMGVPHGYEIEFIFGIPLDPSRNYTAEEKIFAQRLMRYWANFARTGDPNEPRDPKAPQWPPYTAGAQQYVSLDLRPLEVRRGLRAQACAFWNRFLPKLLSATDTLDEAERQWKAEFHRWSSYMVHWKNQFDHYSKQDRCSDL
Outline: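 After overnight attachment at 37 C, SH-SY5Y cells get 30 min compound exposure; detection cocktail (acetylthiocholine, DTNB) then incubates 90 min at 37 C, and absorbance reflects AChE-generated thiocholine.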

[10] = target: Acetylcholinesterase (Homo sapiens) (UniProt P22303); test: Acetylcholinesterase (AChE) small molecule antagonists: enzyme-based qHTS assay (AID 1347397); conditions: Potency: AChE enzyme activity inhibition; outcome: AChE enzyme activity inhibition; note: nearly all actives have a fitted effect of over 55% in size; note: potency is the fitted concentration of half-maximal effect
Outline: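 Compound or DMSO vehicle was pin-transferred onto recombinant human AChE (50 mU/mL as dispensed) and left 30 min at room temperature. Acetylthiocholine with DTNB then started the reaction, read colorimetrically 10 min later.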

[11] = target: Acetylcholinesterase (Homo sapiens) (UniProt P22303); test: Acetylcholinesterase (AChE) small molecule antagonists: fluorescence cell-based qHTS assay (AID 1347398); conditions: Potency: AChE activity; outcome: AChE activity; note: nearly all actives have a fitted effect of over 50% in size
Outline: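 Using neuroblastoma SH-SY5Y cells as the enzyme source, test chemicals are preincubated 30 min at 37 C; AChE-driven acetylthiocholine cleavage is then quantified by thiocholine-dependent Thiolite Green fluorescence after 40 min at room temperature.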

[12] = target: Acetylcholinesterase (Homo sapiens) (UniProt P22303); test: Acetylcholinesterase (AChE) small molecule antagonists: enzyme-based qHTS assay with human liver microsomes (AID 1347399); conditions: Potency: qHTS inhibition; outcome: qHTS inhibition; note: nearly all actives have a fitted effect of over 60% in size
Outline: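 Recombinant human AChE (50 mU/mL in the enzyme mix) and human liver microsomes (0.25 mg/mL final) were preincubated with compound and NADPH (0.25 mg/mL final) for 30 min at 37 C. Acetylthiocholine/DTNB was then added; thiocholine was read colorimetrically after 10 min at room temperature.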

[13] = qHTS assay to identify small molecule agonists of H2AX (AID 1224845; active = well fitted activation curve with a large enough effect in the signal ratio in the repeat runs, not every such curve was filed as active; the % refers to the signal ratio)
Outline: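 Wild-type CHO-K1 cells plated overnight, then exposed 3 hr at 37C to compounds at 15 concentrations (0.76% DMSO). Lysed, then HTRF anti-pH2AX(S139)-cryptate/anti-H2AX-d2 detection after 24 hr at room temperature; emissions 665 and 620 nm.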

[14] = target: Aromatase (Homo sapiens) (UniProt P11511); test: qHTS assay to identify aromatase inhibitors (AID 743083; active = well fitted curve in the direction sought with a large enough effect in the repeat runs; an effect the other way counts as inactive or inconclusive; note: nearly all actives have a fitted effect of over 55% in size; note: potency is the fitted concentration of half-maximal effect)
Aromatase (Homo sapiens), sequence (P11511 whole entry, looked up): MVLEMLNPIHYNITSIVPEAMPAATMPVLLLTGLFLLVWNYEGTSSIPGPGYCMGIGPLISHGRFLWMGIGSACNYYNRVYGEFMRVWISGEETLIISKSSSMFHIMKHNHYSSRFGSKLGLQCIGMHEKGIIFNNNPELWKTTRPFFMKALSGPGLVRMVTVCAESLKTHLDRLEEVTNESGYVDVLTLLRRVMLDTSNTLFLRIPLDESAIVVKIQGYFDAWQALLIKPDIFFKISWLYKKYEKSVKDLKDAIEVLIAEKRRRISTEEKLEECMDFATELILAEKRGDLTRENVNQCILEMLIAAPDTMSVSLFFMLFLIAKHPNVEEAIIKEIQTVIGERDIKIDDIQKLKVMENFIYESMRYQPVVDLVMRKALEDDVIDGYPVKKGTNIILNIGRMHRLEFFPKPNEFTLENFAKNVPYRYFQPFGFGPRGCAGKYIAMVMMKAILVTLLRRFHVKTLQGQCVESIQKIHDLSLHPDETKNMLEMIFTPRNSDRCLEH

Structure (SMILES)	Potency [1]	Potency [2]	activity change, positive = activation [3]	Potency [4]	outcome [5]	outcome [6]	Potency [7]	outcome [8]	Potency [9]	Potency [10]	Potency [11]	Potency [12]	Potency [13]	Potency [14]	outcome [9]	outcome [10]	outcome [11]	outcome [12]
ClC1=C(Cl)[C@]2(Cl)[C@@H]3[C@@H](Cl)[C@H]4O[C@H]4[C@@H]3C1(Cl)C2(Cl)Cl	inactive	68.6 µM (active)	-26.9%	inactive	inactive	inactive	inactive	inactive	inactive	inactive	inactive	inactive	–	–	–	–	–	–
Cc1nnc2n1-c1sc(CCc3ccc(CC(C)C)cc3)cc1C(c1ccccc1Cl)=NC2C (stereo not drawn)	inactive	33.5 µM (active)	-59.4% [at 42.5 µM]	inactive	inactive	inactive	–	inactive	inactive	inactive	inactive	inactive	–	–	–	–	–	–
O=C(c1ccccc1)C(Cl)Cl	–	24.3 µM (active)	-27.3%	inactive	inactive	inactive	inactive	inactive	inactive	inactive	inactive	inactive	inactive	–	–	–	–	–
Cc1c(N)cccc1[N+](=O)[O-]	–	inactive	–	–	–	–	–	–	inactive	inactive	inactive	inactive	–	inactive	–	–	–	–
Cc1cc(C(C)(C)c2ccc(O)c(C)c2)ccc1O	inactive	58.2 µM (active)	-66.8%	inactive	inactive	inactive	–	inactive	inactive	inactive	inactive	inactive	inactive	65.3 µM (active)	–	–	–	–
C[C@]12CC[C@@H](O)C[C@@H]1CC[C@@H]1[C@@H]2CC[C@]2(C)C(=O)CC[C@@H]12	–	–	–	inactive	inactive	inactive	inactive	inactive	–	–	–	–	inactive	–	–	–	–	–
O=C1C(I)=CC(=C(c2cc(I)c(O)c(I)c2)c2ccccc2C(=O)O)C=C1I	inactive	inactive	–	inactive	inactive	inactive	inactive	inactive	inactive	34.7 µM (active)	inactive	inactive	inactive	inactive	–	–	–	–
c1ccncc1	inactive	–	–	–	–	–	inactive	–	–	–	–	–	–	inactive	inactive	inactive	inactive	inactive
Cc1cccc(C)c1[N+](=O)[O-]	–	inactive	–	–	–	–	inactive	–	inactive	inactive	inactive	inactive	inactive	inactive	–	–	–	–
Brc1ccc(-c2ccccc2)cc1	–	inactive	–	–	–	–	–	–	inactive	inactive	inactive	inactive	–	inactive	–	–	–	–
Brc1c2ccccc2cc2ccccc12	inactive	inactive	–	–	–	–	inactive	–	inactive	inactive	inactive	inactive	–	inactive	–	–	–	–
Nc1cccc([N+](=O)[O-])c1	–	inactive	–	–	–	–	–	–	inactive	inactive	inactive	inactive	–	inactive	–	–	–	–

From PubChem BioAssay (Tox21)
